Sampled rows, rich in hits. Any-hit rate of the full collection: about 2.9%.
PAFAH2 inh: PAFAH2 (human) inhibition; Q99487; recombinant PAFAH2, FP-rhodamine activity probe, fluorescence polarization; 340,000 tested, 0.99% active; inhibition, % at 3.39 µM; AID 492956;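 active means inhibition above the mean over all tested compounds plus 3 SD, cut at about 30% in these data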;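 further: inhibitors block probe labeling of enzyme so polarization drops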
PME-1 primary: PME-1 (human) inhibition; Q9Y570; recombinant PME-1, FP-Rh probe fluorescence polarization; 320,000 tested, 0.53% active; inhibition, % at 5.9 µM;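 active means inhibition above the campaign mean of all compounds plus 3 SD, cut at about 26% in these data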;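 further: competitive labeling of PME-1 active site by serine hydrolase directed probe; inhibitors block probe labeling so polarization falls and inhibition rises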
PAFAH1B2 FP inh: inhibitors of human PAFAH1B2 | inhibition, % at 3.39 µM | recombinant PAFAH1B2, FP-rhodamine activity probe, fluorescence polarization | AID 492953 | 340,000 tested, 1.2% active | P68402;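 active means inhibition above the mean of all tested compounds plus 3 SD, cut at about 24% in these data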
Fam108B inh: Fam108B inhibition, counter-screen for RBBP9 inhibitors; recombinant Fam108B, FP-Rh probe fluorescence polarization; 300,000 tested, 0.33% active; AID 1947; inhibition, % at 9.51 µM;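 active means inhibition above the screen mean inhibition plus 3 SD, computed separately per campaign, cut at about 18% in these data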;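 further: inhibitors lower polarization as less probe binds the enzyme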
PAFAH1B3 FP inh: blocks human PAF acetylhydrolase 1B catalytic subunit 3. Q15102. recombinant PAFAH1B3, FP-rhodamine probe, fluorescence polarization. inhibition, % at 3.39 µM. 340,000 tested, 0.28% active. AID 492972;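 active means inhibition above the screen-wide average of all tested compounds plus 3 SD, cut at about 25% in these data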
Target sequence (Q15102 whole entry, looked up): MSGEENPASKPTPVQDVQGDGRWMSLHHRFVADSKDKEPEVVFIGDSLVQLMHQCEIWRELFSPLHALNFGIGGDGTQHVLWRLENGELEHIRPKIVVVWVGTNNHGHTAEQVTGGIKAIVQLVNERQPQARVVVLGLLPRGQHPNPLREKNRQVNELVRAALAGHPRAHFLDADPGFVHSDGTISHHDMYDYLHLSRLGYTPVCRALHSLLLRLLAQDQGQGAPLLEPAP
pPAFAH inh: inhibitors of human plasma PAF acetylhydrolase (pPAFAH); Q13093; recombinant pPAFAH, FP-rhodamine probe fluorescence polarization; inhibition, % at 3.39 µM; 330,000 tested, 1.5% active; AID 463082;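 active means inhibition above the mean inhibition across the screen plus 3 SD, cut at about 25% in these data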;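 further: inhibitors block binding of the rhodamine activity-based probe so polarization drops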
Target sequence (Q13093 whole entry, looked up): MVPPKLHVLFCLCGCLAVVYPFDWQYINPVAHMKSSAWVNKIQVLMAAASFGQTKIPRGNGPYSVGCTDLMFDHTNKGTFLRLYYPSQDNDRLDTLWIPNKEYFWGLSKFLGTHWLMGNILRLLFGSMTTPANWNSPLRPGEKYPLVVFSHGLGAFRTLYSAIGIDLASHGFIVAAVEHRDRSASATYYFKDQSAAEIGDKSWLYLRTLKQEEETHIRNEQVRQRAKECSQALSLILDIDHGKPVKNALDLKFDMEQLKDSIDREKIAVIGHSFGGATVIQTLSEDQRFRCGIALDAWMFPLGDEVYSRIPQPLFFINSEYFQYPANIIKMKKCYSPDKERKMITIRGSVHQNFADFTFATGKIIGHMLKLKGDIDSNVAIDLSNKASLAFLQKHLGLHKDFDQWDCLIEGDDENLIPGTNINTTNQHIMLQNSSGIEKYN
pPAFAH confirm: pPAFAH (human) inhibition, confirmed. shares compounds with pPAFAH inh. recombinant pPAFAH, FP-Rh probe fluorescence polarization. inhibition, % at 3.39 µM. 2,300 tested, 72% active. AID 463230;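 active means mean inhibition of the triplicate above the hit cutoff set for the earlier primary screen, cut at about 25% in these data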
Each line names hits and unclear results; the compound was inactive in the other large screens (follow-up assays come after a bar, where shown).

CCCSC1=N/C(=C\C=C\c2ccco2)C(=O)S1	PAFAH2 inh 45, pPAFAH inh 45 | pPAFAH confirm inactive
CSc1nc(N(C)CCO)c2sc3nc(-c4ccco4)c4c(c3c2n1)CCC4	pPAFAH inh 40.4 | pPAFAH confirm inactive
O=C(NCCC(=O)N(CCc1ccccc1)Cc1ccccc1)c1ccccc1Cl	pPAFAH inh 46.0 | pPAFAH confirm inactive
Cc1csc(N/N=C/c2ccc(O)c([N+](=O)[O-])c2)n1	PAFAH1B3 FP inh 26, pPAFAH inh 40 | pPAFAH confirm inactive
CCN(CC)c1ccc(NS(=O)(=O)c2ccc(-c3ccc(=O)[nH]n3)o2)c(C)c1	pPAFAH inh 68 | pPAFAH confirm 50
Cc1cc(C)nc(/N=C(\N)N(Cc2ccccc2)Cc2ccccc2)n1	none
COc1ccc(-c2cc(CNS(=O)(=O)c3cc(OC)ccc3OC)on2)cc1	none
COc1ccccc1Nc1nnc(SCc2nnc(-c3cc(OC)c(OC)c(OC)c3)o2)s1	none
CCOc1ccccc1C1C(C#N)=C(N)Oc2cc(N)ccc21 (stereo not given)	pPAFAH inh 41 | pPAFAH confirm inactive
COc1ccc(NC(=O)COC(=O)/C=C/c2cccs2)c(OC)c1	none (no result: Fam108B inh)
CCCCC(=O)NC(c1cccs1)c1cc(Cl)c2cccnc2c1O (stereo not given)	pPAFAH inh 45.2 | pPAFAH confirm 32.1
CCc1cccc(NC(=O)Cc2cn(C)c3ccccc23)c1	none
O=C(CSC(=S)N1CCCC1)Nc1cc2c(cc1Br)OCCO2	none
COc1cc(NC(=O)COC(=O)/C=C/c2ccc(Cl)cc2Cl)cc(OC)c1	none
NN1C(=O)/C(=C\c2ccco2)SC1=S	pPAFAH inh 41.6 (no result: PAFAH2 inh, PAFAH1B2 FP inh, PAFAH1B3 FP inh) | pPAFAH confirm inactive
COc1ccc(CNC(=O)COC(=O)CCCOc2ccc(Cl)cc2Cl)cc1	pPAFAH inh 34.6 | pPAFAH confirm inactive
CN(C(=O)c1cccc(NC(=O)Cc2ccc(NC(=O)C3CCCN(C(=O)c4ccccc4)C3)cc2)c1)C1CCCC1 (stereo not given)	none (no result: PME-1 primary, Fam108B inh, pPAFAH inh)
Cc1cc(=O)n2[nH]c(-c3ccsc3-n3c(C)ccc3C)cc2n1	PAFAH2 inh 39.7, pPAFAH inh 42.2 | pPAFAH confirm inactive
O=C(O)c1cc(Cl)ccc1-c1ccc(/C=C/c2cc(C(F)(F)F)[nH]c(=O)n2)o1	pPAFAH inh 42.8 | pPAFAH confirm inactive
Cc1oc(-c2ccc(F)cc2)cc1-c1nn2c(-c3ccoc3C)nnc2s1	pPAFAH inh 35.5 | pPAFAH confirm inactive
COC(C(=O)Nc1ccc(Br)cc1F)c1ccccc1 (stereo not given)	none
CN(C(=S)Nc1ccc(SC(F)F)cc1)c1ccc(O)cc1	pPAFAH inh 51 | pPAFAH confirm inactive
O=C(CCCCC(=O)Sc1ccccc1)Sc1ccccc1	none (no result: PME-1 primary, Fam108B inh, pPAFAH inh)
O=C(CN1C(=O)/C(=C/c2ccco2)SC1=S)NC1CCS(=O)(=O)C1 (stereo not given)	pPAFAH inh 38.4 | pPAFAH confirm inactive
O=C(c1ccc(Cl)c(S(=O)(=O)N2CCc3ccccc32)c1)N1CCN(c2ccccc2O)CC1	pPAFAH inh 37.3 (no result: PME-1 primary, Fam108B inh) | pPAFAH confirm inactive
CC(=O)NCCCOc1ccc([N+](=O)[O-])cc1Cl	none
CCCCOC(=O)c1ccc(N)cc1	none
O=C1CCCC(c2ccccc2)N1 (stereo not given)	none
O=C1/C(=C\c2cccc([N+](=O)[O-])c2O)SC(=S)N1Cc1ccccc1	pPAFAH inh 35 | pPAFAH confirm 77
Cc1c(NC(=S)N/N=C/c2cc([N+](=O)[O-])ccc2O)c(=O)n(-c2ccccc2)n1C	pPAFAH inh 47.2 | pPAFAH confirm inactive
COc1ccc(S(=O)(=O)N2CCN(CC(=O)Nc3cc(Cl)ccc3Cl)CC2)cc1	none (no result: Fam108B inh)
Cc1nn(-c2ccccc2)c(C)c1NC(=O)COC(=O)Cc1cccc(C(F)(F)F)c1	none
COC(=O)C1=CN(c2ccc(OC)cc2)C=C(C(=O)OC)C1c1ccc(C)c([N+](=O)[O-])c1	none
Cc1ccc(S(=O)(=O)N(C)C)cc1NC(=O)COC(=O)CCC(=O)c1ccc(F)cc1	none
N#CCC(=O)Nc1ccc(C(=O)OCC(=O)Nc2ccccc2Sc2ccccc2)cc1	PME-1 primary 34.2, pPAFAH inh 71.2 (no result: PAFAH2 inh, PAFAH1B2 FP inh, PAFAH1B3 FP inh) | pPAFAH confirm inactive
CN1CCS/C1=C/C=C1/SC(=S)N(Cc2ccccc2)C1=O	pPAFAH inh 35.7 | pPAFAH confirm 26.6
CCOc1ncccc1C(=O)OC(C)C(=O)NC1CCCCC1 (stereo not given)	none (no result: PME-1 primary, Fam108B inh, pPAFAH inh)
CN(C)c1nnnn1-c1ccc(OC(F)(F)F)cc1	none
CCOC(=O)N1CCC(NC(=O)C2CCCN(S(=O)(=O)c3cccnc3)C2)CC1 (stereo not given)	none
CCC(C)Sc1nc2c(c(=O)[nH]1)C(c1cccs1)C1=C(CCCC1=O)N2 (stereo not given)	pPAFAH inh 38.0 | pPAFAH confirm inactive
O=C(N/N=C/c1ccccc1)c1ccc(-c2ccccc2)cc1	pPAFAH inh 69.3 | pPAFAH confirm inactive
O=C(Cc1cnn(-c2ccccc2)c1)c1ccc(O)c(O)c1O	pPAFAH inh 72.5 | pPAFAH confirm 53.9
CCOc1ccc(N2C(=O)CC(N(Cc3ccco3)C(C)=O)C2=O)cc1 (stereo not given)	none
O=C(COC(=O)c1ccc2c(c1Cl)C(=O)c1ccccc1C2=O)NC1CCCCC1	PAFAH2 inh 44.4, pPAFAH inh 52.8 | pPAFAH confirm 49.9
COc1ccc(-c2ccc3c(N)c(C(=O)c4ccc(OC)c(OC)c4)sc3n2)cc1	none
O=C(COC(=O)c1ccccc1)NCC1CCCO1 (stereo not given)	none
Cc1cc(N/N=C\c2ccccc2)nc(-c2ccccc2O)n1	none
CCCn1c(N)c(N(CCOC)C(=O)c2cccc(C(F)(F)F)c2)c(=O)[nH]c1=O	none
CC(C(=O)Nc1ccc(C(=O)O)c(O)c1)N1C(=O)/C(=C\c2ccco2)SC1=S (stereo not given)	Fam108B inh 19.4, pPAFAH inh 38.2 | pPAFAH confirm inactive
Oc1cccc(/C=N/NC(=S)NCCN2CCOCC2)c1O	pPAFAH inh 40.9 | pPAFAH confirm inactive
Cc1ccc(NS(=O)(=O)c2ccc3[nH]c(=O)oc3c2)c(C)c1	pPAFAH inh 75 | pPAFAH confirm 71
COc1cc([N+](=O)[O-])ccc1-c1ccc(/C=N/NC(N)=O)o1	pPAFAH inh 67.1 | pPAFAH confirm inactive
O=C(/C=C/c1ccccc1)c1cc(Br)ccc(=O)c1O	PAFAH2 inh 36.7, pPAFAH inh 36.0 | pPAFAH confirm inactive
COc1ccc(S(=O)(=O)CC(=O)c2cc3cc(Br)ccc3oc2=O)cc1	pPAFAH inh 37 | pPAFAH confirm 33
NC(=O)CSc1nc2c(c(=O)n1-c1ccccc1)C1(CCCCC1)Cc1ccccc1-2	none
S=C(NCCN1CCOCC1)N/N=C/c1cccs1	none

High-throughput results: PubChem, The Scripps Research Institute Molecular Screening Center
